Reference: ChEMBL document CHEMBL3988442, “University of Dundee, Small-Polar-MMV Screening Library” (2021)
Where “and” joins values, the source holds several entries; their conditions need not be identical. Equal values may be shown once. The campaign covered roughly 67,000 compounds. About 40 (0.06%) showed an effect of 50% or more. Only a selection was taken, and strong results are over-represented in it overall.

Target: T1, Coenzyme A biosynthesis bifunctional protein CoaBC (Mycobacterium tuberculosis (strain ATCC 25618 / H37Rv)) (UniProt P9WNZ1)
T1 sequence (whole entry): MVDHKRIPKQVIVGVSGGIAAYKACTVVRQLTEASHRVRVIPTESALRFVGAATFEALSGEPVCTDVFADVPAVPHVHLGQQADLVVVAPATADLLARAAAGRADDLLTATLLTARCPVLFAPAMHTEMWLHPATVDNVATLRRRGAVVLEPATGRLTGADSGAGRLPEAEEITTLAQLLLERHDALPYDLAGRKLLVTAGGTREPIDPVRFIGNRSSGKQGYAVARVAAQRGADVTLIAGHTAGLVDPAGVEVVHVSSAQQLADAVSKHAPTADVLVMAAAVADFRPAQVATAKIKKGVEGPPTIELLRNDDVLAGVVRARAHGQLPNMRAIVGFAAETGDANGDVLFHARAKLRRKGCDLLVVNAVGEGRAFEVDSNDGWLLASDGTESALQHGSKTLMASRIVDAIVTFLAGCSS
Test: Biomol Green assay for MtCoaBC inhibitor, OD650 read
Assay type: functional
Set-up: scale not given: in the data most compounds retested in dose-response had high values
Conditions: 30 µM

Row | SMILES | Percent Effect
1 | Cc1cc(C(=O)NC2CCN(c3ncccc3C#N)CC2)no1 | -0.609%
2 | Cc1cccc(CN2CC[C@H]3[C@H]2CCN3Cc2cnn(C)c2)n1 | -4.59%
3 | Cc1occc1C(=O)N1C[C@H]2CCCC(OCc3cccnc3)[C@H]2C1 (stereo partly drawn) | 7.49%
4 | COCc1nc2cc(NCc3ccc(C)o3)ccc2o1 | 13%
5 | Cc1nc(C2CCCN(C(=O)c3cc(Cl)c[nH]3)C2)no1 (stereo not drawn) | 2.57%
6 | COc1cc(N2CCC[C@]3(C(=O)O)CN(C(C)C)C[C@@H]3C2)ncn1 | -10.7%
7 | Cc1ccc2[nH]c(CO[C@H]3CN(C(=O)C4CC4)C[C@H]3F)nc2c1 | 5.96%
8 | O=C1NCCO[C@H]2CN(C(=O)c3cccs3)CC[C@@H]12 | 2.96%
9 | O=C(NCCc1cccs1)[C@H]1CO[C@H]2CCN(C3CCC3)C[C@H]2C1 | 6.17%
10 | COc1cccc(S(=O)(=O)N2CCN(C)[C@@H]3CS(=O)(=O)C[C@@H]32)c1 | -2.92%
11 | CCCc1cc(C(=O)N2C[C@H]3CC=C(C)C[C@H]3C2)ccn1 | 2.3%
12 | O=C(NCC1CC1)[C@@H]1C[C@@H]2OCCN[C@@H]2C1 | -1.96%
13 | Cc1ccc(CN2CCC3(CC2)CC3CN(C)Cc2cccnc2)o1 (stereo not drawn) | -31.5%
14 | Cc1cnn(CC2CCCN2Cc2ncc(-c3ccccc3)o2)c1 (stereo not drawn) | 2.73%
15 | CCOCC1CN(C(=O)N2CCCC2)Cc2cnn(C)c21 (stereo not drawn) | -2.1%
16 | c1cnn([C@@H]2CN(Cc3nccs3)[C@@H]3CCCO[C@@H]32)c1 | 2.08%
17 | COCCC(=O)N1C[C@H]2CC[C@@H]1CN(C1Cc3ccccc3C1)C2 | 2.15%
18 | CN1C[C@@H](F)[C@@H](OCc2nc3ccc(C#N)cc3[nH]2)C1 | 8.8%
19 | COc1ccc(-n2cc(CNC(=O)c3ccccn3)nn2)cc1 | 6.21%
20 | COc1ccc(C2CC(=O)c3c(O)cc(O)cc3O2)cc1O (stereo not drawn) | 17.8%
21 | CN1C(Cn2cccn2)C[C@@H]2CN(Cc3ccccn3)CC[C@@H]21 (stereo partly drawn) | -8.3%
22 | CNC(=O)[C@H]1C[C@@H]2CN(Cc3cccnc3OC)C[C@@H]2N1C(C)C | 1.06%

Row | SMILES | Percent Effect
23 | O=C(COCCOc1ccccc1)NC1CCN(C(=O)C2CC2)CC1 | -27.3%
24 | Cc1ccc(OCC(=O)N2CCN[C@H]3CS(=O)(=O)C[C@H]32)cn1 | 12%
25 | COc1ccc(CN2C[C@H]3CCC[C@@H](CN(C)C4CC4)[C@H]3C2)cn1 | -25.8%
26 | CCOCCN1CCN(CCc2ccc3c(c2)CCO3)CC1 | -14.1%
27 | Cc1ccc(N2CC[C@@]3(O)CCN(S(C)(=O)=O)C[C@H]3C2)nn1 | -0.123%
28 | Cc1nonc1C(=O)N1CC[C@@]2(O)CCN(C3CCCCC3)C[C@H]2C1 | 10.8%
29 | O=C1CC(c2ccc(O)cc2)c2sc(C(=O)O)c(-c3ccccc3)c2N1 (stereo not drawn) | 1.28%
30 | CC(C)NC(=O)[C@@]12CCO[C@@H]1CCN(Cc1ccc3c(c1)OCO3)C2 | -0.976%
31 | COC[C@@]12CC[C@@H](N3CCOCC3)C[C@H]1CCN(c1cnccn1)C2 | -5.95%
32 | O=C(N1CCCO1)[C@@]12CCO[C@@H]1CCN(Cc1ccsc1)C2 | -8.02%
33 | Cn1nc(-c2cccs2)cc1[C@H]1CN2CC[C@H]1C[C@@H]2CN | -39.9%
34 | CN(Cc1nnc2n1CCC2)S(=O)(=O)c1ccc(Br)cc1Cl | -1.49%
35 | Cc1ccccc1CC(=O)N1C[C@@H]2COC[C@]2(CN(C)C)C1 | -10.9%
36 | Cc1nc(-c2ccc(CC(=O)N3CCNC(=O)C3)cc2)cs1 | -8.27%
37 | Cc1csc(CN2CC[C@H]3C[C@H](c4nc(C)no4)O[C@@H]3C2)n1 | -2.84%
38 | CC(=O)N1[C@H](Cn2cncn2)C[C@@H]2CN(c3ccc(C)nn3)CC[C@@H]21 | 6.82%
39 | Cn1cc(C(=O)N2CC[C@@]3(O)CCN(C4CCCCC4)C[C@H]3C2)cn1 | 0.467%
40 | CN(Cc1cccnc1)C1COC2(CCN(Cc3nccs3)CC2)C1 (stereo not drawn) | 1.85%
41 | Cc1ccc(NS(=O)(=O)c2cnn(Cc3ccccc3)c2)c(C(=O)O)c1 | 0.726%
42 | CC(=O)c1cccc(NS(=O)(=O)c2cc(C)c(C(=O)O)s2)c1 | -3%
43 | O=C1CC(c2ccccc2)c2sc(C(=O)O)c(-c3ccccc3)c2N1 (stereo not drawn) | -0.766%
44 | Cc1ccc(NS(=O)(=O)c2cnn(-c3ccccc3)c2)c(C(=O)O)c1 | 64.4% and 43.6%

Row | SMILES | Percent Effect
45 | CCc1cnc(N2C[C@H]3CN(Cc4ccc(OC)cc4)C(=O)[C@H]3C2)nc1 | -3.75%
46 | CC(=O)Nc1ccc(Oc2ccc(CN3CCCC3)cc2F)cc1 | 9.5%
47 | Cc1cc(CN2CCCC2)cc(Oc2ccc3c(c2)CC(CN)O3)c1 (stereo not drawn) | 3.85%
48 | CCC1(CNC(=O)NC(c2nnc3n2CCC3)C(C)C)CCC1 (stereo not drawn) | -3.55%
49 | c1cnc(N2CCO[C@H]3[C@H](OCC4CCOCC4)CC[C@@H]32)nc1 | 1.73%
50 | COc1cc(CNC2CCc3nc(C)nn3C2)cc2c1OCCO2 (stereo not drawn) | -5.17%
51 | Cc1ccsc1CN1C[C@@H]2COC[C@]2(CNC(=O)c2ccco2)C1 | 2.1%
52 | Cc1noc(C)c1C(=O)N1CC[C@H]2C[C@@H](c3ccncn3)O[C@@H]2C1 | -0.386%
53 | CC(C)CC(NC(=O)c1ccco1)c1nc2cccnc2n1C (stereo not drawn) | -9.45%
54 | CCc1nc2n(n1)CC(NCc1cc(OC)c3c(c1)OCO3)CC2 (stereo not drawn) | -7.88%
55 | Nc1cc(O)nc(CCNC(=O)CC[C@@H]2CCCN3CCCC[C@H]23)n1 | -3.91%
56 | COc1cccc(CC(=O)N2CC[C@H]3[C@@H]2CCC(=O)N3C)c1 | -4.44%
57 | O=C(NCC1CC1)[C@@H]1CCO[C@@H]2CCN(c3ncccn3)C[C@@H]21 | 0.323%
58 | CNC(=O)N1CC[C@@H]2CN(Cc3ccccc3)S(=O)(=O)[C@@H]2CC1 | 1.48%
59 | O=C(NC1CC1)[C@@H]1CCO[C@@H]2CCN(Cc3ccsc3)C[C@H]21 | 8.23%
60 | Cc1ccc(NC2(C(=O)N3CCn4cncc4C3)CCCCC2)cc1C | 4.82%
61 | O=C(O)c1cc(-n2cc3c(n2)CCC3)cc(S(=O)(=O)NC2CCCC2)c1 | -0.121%
62 | CCS(=O)(=O)N1CC[C@H]2CO[C@H](CN(C)C)[C@H]2C1 | -0.203%
63 | CN1CCN(C[C@H]2OC[C@@H]3CCN(Cc4ccsc4)C[C@@H]32)CC1 | -5.68%
64 | COc1cccc(CN2C[C@H]3CC[C@H]2C3)c1OCCN1CCOCC1 | 4.29%
65 | CC(C)(C)OC(=O)NCC(=O)NCc1ccc(Cl)s1 | 7.73%
66 | COc1cc(C2CC(=O)c3c(O)cc(O)cc3O2)ccc1O (stereo not drawn) | 7%

Row | SMILES | Percent Effect
67 | CN(Cc1ccco1)[C@@H]1CN(Cc2ccsc2)C[C@@H]2CCCO[C@@H]21 | 5.46%
68 | COCCC(Cc1cccc(Br)c1)C(=O)N(C)C (stereo not drawn) | -3.54%
69 | Cc1ccc(N2CC[C@H]3OCC[C@@]3(C(=O)N(C)C)C2)nn1 | 2.24%
70 | Cc1cnn(CC2CCCN2Cc2nnc(Cc3ccccc3)o2)c1 (stereo not drawn) | 0.119%
71 | c1csc(CN2CCO[C@H]3[C@H](OCCN4CCCC4)CC[C@@H]32)n1 | 5.46%
72 | CC(C)CC(=O)N1CC[C@@H]2CN(CC(=O)N(C)C)S(=O)(=O)[C@@H]2CC1 | 2.32%
73 | O=C1CC[C@H]2CN(c3ncc(F)cn3)CC[C@H]2N1CCc1c[nH]cn1 | -3.02%
74 | Cc1cnc(N2CCN(C)CC2)nc1-c1ccnn1C | 5.03%
75 | CCS(=O)(=O)N1C[C@H]2CN(Cc3cccc(F)c3)C(=O)[C@H]2C1 | -7.25%
76 | CC(C)CN1CC[C@@H]2[C@@H]1CCN2S(=O)(=O)c1cn(C)cn1 | 4.68%
77 | Cc1cc(NC(=O)C2CCN(c3nnc(C)c(C)c3C#N)CC2)no1 | 2.42%
78 | CN(C)CCN1CCO[C@H]2CN(C(=O)c3ccsc3)C[C@H]21 | 0.976%
79 | Cc1nnc(N2C[C@H](Oc3ccccn3)[C@H]3OCCC[C@H]32)s1 | 4.91%
80 | COc1ccc(CN2CCCC2)cc1Oc1ccc2c(c1)CC(CN)O2 (stereo not drawn) | 4.1%
81 | CCCS(=O)(=O)N1C[C@@H]2CN(Cc3cnn(C)c3)CCO[C@@H]2C1 | 4%
82 | Cn1cc(N2C(=O)CC[C@@H]3[C@H]2CCN3Cc2ccncc2)cn1 | 0.381%
83 | COCCN1CCC2(CC1)CN(CCn1cccn1)C(=O)CO2 | -1.25%
84 | Cc1cccc(CN2C[C@@H]3OCCN(C)[C@@H]3C2)n1 | 4.44%
85 | Cc1cc(N2CCC(O)CC2)nc(C)n1 | 11.1%
86 | CN(C)C(C(=O)N1CCC(CCO)CC1)c1ccccc1F (stereo not drawn) | 10.1%
87 | O=C1COC2(CCN(Cc3ccoc3)CC2)CN1CCn1cccn1 | -3.75%
88 | O=C(NC1CC1)[C@@H]1CCO[C@@H]2CCN(C3CCCC3)C[C@H]21 | 7.17%

Row | SMILES | Percent Effect
89 | O=C(c1ccco1)N1CC[C@@H]2[C@H]1CCC(=O)N2c1ccccc1 | 3.58%
90 | O=C1N[C@@H]2CCN(C(=O)C3CCC3)[C@@H]2C(=O)N1c1ccc(F)cc1 | 0.226%
91 | CC(C)N1[C@H](Cn2cncn2)C[C@@H]2CN(Cc3nccn3C)CC[C@@H]21 | 4.19%
92 | O=C(c1ccsc1)N1CCO[C@@H]2CN(Cc3cccs3)C[C@@H]2C1 | -4.58%
93 | COc1cc(O)cc2c1C(=O)CC(c1ccc(O)cc1)O2 (stereo not drawn) | 65.2% and 48.7%
94 | O=C1OCCN1CC(=O)N1C[C@H]2CC[C@@H]1CN(C(=O)c1cccnc1)C2 | 7.56%
95 | Cc1cc(S(=O)(=O)Nc2cccc(I)c2)sc1C(=O)O | 2.58%
96 | Cc1ccc(CN2CCOCC2c2[nH]ncc2C)cn1 (stereo not drawn) | -2.47%
97 | Cn1cc(N2C[C@@H]3CN(Cc4ccoc4)C[C@@H]3C2=O)cn1 | -6.36%
98 | COCC(=O)NC(CC(C)C)c1nc2cccnc2n1C (stereo not drawn) | -0.123%
99 | Cc1ccc(N2CCO[C@H]3CN(Cc4cccnc4)C[C@H]32)nn1 | 3.85%
100 | CN1CCC(C)(CNC(=O)c2ccc(SCc3cccnc3)cc2)CC1 | -1.65%
101 | CN(Cc1ccccn1)C(=O)[C@H]1CO[C@H]2CCN(CC3CC3)C[C@H]2C1 | 1.98%
102 | O=C(c1ccncc1)N1C[C@@H](OCc2cccnc2)[C@H]2OCCC[C@H]21 | 4.2%
103 | CCc1ccc(CN2CCN(CCOC)[C@@H]3CS(=O)(=O)C[C@@H]32)cc1 | 8.73%
104 | O=C(O)COc1ccc(CN2CCCC(Cc3cccnc3)C2)cc1 (stereo not drawn) | 0.485%
105 | CC(C)C(NC(=O)NCC1CC1)c1nnc2n1CCC2 (stereo not drawn) | -0.508%
106 | CN(Cc1cnccn1)C(=O)[C@@]12CNC[C@@H]1CN(Cc1ccccc1)C2 | 2.15%
107 | COc1ccc(CCC2CCCN(CC(=O)O)C2)cc1 (stereo not drawn) | 0.988%
108 | COc1ccc(NC2(C(=O)N3CCn4cncc4C3)CCCC2)cc1 | 8.96%
